Experimental data as given in PubChem BioAssay AID602429 (Sanford-Burnham Center for Chemical Genomics, 2012).
Screen size: about 360,000 compounds; about 1,200 (0.33%) were called active. Only a selection was taken, and actives are over-represented in it overall. Unmarked numbers belong to inactive results. Cut-off read from the data, not from the text of the source: active = inhibition above about 37%; inactive = the rest.

target: Small ubiquitin-related modifier 1 (Homo sapiens) (UniProt P63165); assay: modulators of SUMO1 protein-protein interactions, primary screen, biochemical, uHTS (AID 602429); settings: SUMO1 binding to a labelled peptide, TR-FRET, 1 h; at 20 µM; active compounds read high
Sequence (P63165 whole entry, looked up): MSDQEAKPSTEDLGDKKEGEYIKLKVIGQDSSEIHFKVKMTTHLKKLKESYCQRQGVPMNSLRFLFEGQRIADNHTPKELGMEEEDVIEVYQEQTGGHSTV

Row | SMILES | inhibition
1 | Oc1ccc(N=Cc2sc3ccccc3c2Cl)cc1 | 43.8% (active)
2 | Nc1nc(Sc2ncccc2[N+](=O)[O-])n[nH]1 | -26.7%
3 | COc1ccc(OCCCC(=O)Nc2nnc(C3CCCO3)s2)cc1 (stereo not drawn) | 0.167%
4 | COc1ccc(Cc2cc(-c3ccc(F)cc3)n[nH]c2=O)cc1 | -0.22%
5 | COc1cc(NC(=O)c2ccc(CNc3c(N4CCCC4)c(=O)c3=O)cc2)cc(OC)c1OC | 48.9% (active)
6 | CC(=O)O[C@H]1CC[C@@]2(C)[C@@H](CC[C@@H]3[C@@H]2CC[C@]2(C)[C@@H](C(C)(C)O)C[C@@H]32)C1 | 1.55%
7 | CCN(CC)S(=O)(=O)N1CCC(C(=O)NC(C)CCc2ccccc2)CC1 (stereo not drawn) | -0.482%
8 | O=C(COc1ccc(Cl)cc1)Nc1ccc2oc(=O)ccc2c1 | 4.58%
9 | CC(C)c1nc(SCC(=O)NC(=O)NC(C)(C)C)n[nH]1 | 1.88%
10 | Cc1ccc(C(=O)O)cc1-c1ccc(/C=C2\SC(=O)N(CC(=O)Nc3ccc4c(c3)OCO4)C2=O)o1 | 106% (active)
11 | Cc1nc([N+](=O)[O-])c(NCCCO)n1Cc1ccccc1 | -1.9%
12 | O=C(CSc1nc2ccccc2c(=O)[nH]1)Nc1nc(-c2ccc(Br)cc2)cs1 | 94.3% (active)
13 | C=CCNC(=S)NNc1ncnc2sc3c(c12)CC(C)(C)OC3 | -4.03%
14 | Cc1c(CCC(=O)O)c(=O)oc2c(C)c(OCc3ccccc3Cl)ccc12 | 56.6% (active)
15 | O=C1NC[C@H](CCCCN2CCN(CCc3ccccc3)C(=O)C2=O)N(CC2CCCCC2)C1=O | 0.562%
16 | COc1ccc(NC(=O)CCC(=O)Nc2nnc(C3CCCCC3)s2)cc1 | 44% (active)
17 | O=C(CCC1CCCN(C(=O)c2ccc(F)c(F)c2)C1)N1CCN(c2ccccn2)CC1 (stereo not drawn) | 2.38%
18 | CN(CC(=O)NC1CCN(Cc2ccccc2)CC1)S(=O)(=O)c1ccc(Cl)s1 | 0.847%
19 | COc1ccc(C)cc1N(CC(=O)NC(C)c1ccccc1)S(C)(=O)=O (stereo not drawn) | -0.711%
20 | O=C1c2ccccc2C(=O)C1C(=O)C1CC1 | -16.1%
21 | O=C(COc1ccc([N+](=O)[O-])cc1Cl)Nc1ccc2[nH]c(=O)[nH]c2c1 | -14.3%
22 | CC(=O)c1nn(-c2ccccc2)c(=Nc2ccccc2)cc1C | -14.6%
23 | CCCCn1c(SCc2ncc(-c3ccccc3)o2)nc2cc(S(N)(=O)=O)ccc21 | 0.0839%
24 | O=C(Nc1ccccc1Cc1ccccc1)c1ccc2c(c1)SC1=NS(=O)(=O)CCN12 | 28.2%
25 | C=CCn1c(=S)[nH]c2scc(-c3ccco3)c2c1=O | 80.7% (active)
26 | COc1ccccc1C(CNC(=O)c1cccc(NS(=O)(=O)c2ccc(Br)cc2)c1)N(C)C (stereo not drawn) | -3.01%
27 | Fc1cc(Br)ccc1NC(=S)Nc1cccnc1 | -2.62%

Row | SMILES | inhibition
28 | COC(=O)c1cc2occc2n1Cc1nc(-c2ccccc2C)oc1C | 0.0493%
29 | Cc1cc(C)cc(OCC(=O)Nc2cc(NC(=O)COc3cc(C)cc(C)c3)cc(C(=O)O)c2)c1 | 13.4%
30 | COCCNC(=S)Nc1cc(S(=O)(=O)N2CCOCC2)ccc1N1CCCCC1 | 1.91%
31 | Cc1cccc(-[n+]2c(-c3cccc(Br)c3)[nH]c3nc4ccccc4nc32)c1 | 1.4%
32 | COc1cc(C(=O)OCC(=O)NC23CC4CC(CC(C4)C2)C3)cc(OC)c1OC | 5.78%
33 | CCOc1ccc(NC(=O)c2ccc(NC(=O)COC(=O)c3ccc(NC(=O)CC#N)cc3)cc2)cc1 | 58.6% (active)
34 | C=C1c2c(Cl)ccc(O)c2C(O)=C2C(=O)[C@]3(O)C(O)=C(C(N)=O)C(=O)[C@@H](N(C)C)[C@@H]3[C@@H](O)C12 (stereo partly drawn) | 62.7% (active)
35 | Cc1ccc2[nH]c3c(=O)n(Cc4ccccn4)cnc3c2c1 | 2.63%
36 | CCOc1ccc(-c2nc(N)ncc2-c2ccccc2OC)c(O)c1 | 39.4% (active)
37 | C/C(CC(=O)NC(C)c1ccccc1)=N\NC(N)=S (stereo not drawn) | -2.76%
38 | O=C(Cn1cc2c(n1)CCCCC2)NCCN1CCOCC1 | -0.24%
39 | CCCc1noc2c1/C(=N\O)CCC2 | 1.7%
40 | CCOC(=O)Cn1nnnc1C | 4.96%
41 | COc1ccc(Cl)cc1NC(=O)COC(=O)c1ccc(Br)o1 | 3.41%
42 | S=c1[nH]nc(-c2cccs2)n1/N=C/c1cn(-c2ccccc2)nc1-c1ccc(Cl)cc1 | 41.9% (active)
43 | O=C(O)c1ccccc1OCc1ccccc1Cl | 1.06%
44 | O=C(O)CC(CC(=O)N1CCOCC1)c1ccccc1 (stereo not drawn) | 4.09%
45 | O=C(NCc1ccccc1)c1ccc(CNc2c(N3CCCC3)c(=O)c2=O)cc1 | -2.77%
46 | O=S(=O)(c1ccccc1)N1CN(Cc2ccc(F)cc2)c2nc3ccccc3nc21 | -3.38%
47 | COc1ccc(CCNC(=O)C(=O)Nc2ccc3nc4n(c(=O)c3c2)CCCCC4)cc1OC | -4.72%
48 | Cc1nnc(SCC(=O)Nc2ccc(S(=O)(=O)Nc3ccc(Cl)nn3)cc2)s1 | 25.2%
49 | CC(=O)Nc1ccc(NC(=O)CSc2nnc(C3CC3)n2-c2ccccc2)cc1 | 3.94%
50 | COc1ccc(NC(=O)CN(C)C(=O)c2cc(C3CC3)nn2-c2ccccc2)cc1 | -1.85%
51 | Cc1noc(C)c1S(=O)(=O)Nc1ccc(C(=O)O)cc1 | 2.25%
52 | COc1ccc(C(=O)NCc2ccccc2C)cc1S(=O)(=O)NC1CCCC1 | 0.24%
53 | CCCOC1CCCN(Cc2cn(C)nc2-c2ccccc2F)C1 (stereo not drawn) | 5.15%
